Screens (PubChem BioAssay)
GALR2 agonist – activates the human galanin receptor 2 | O43603 | GALR2-expressing cells, agonist activation read-out | activation, % (no concentration beside the values) | actives 0.48% (n = 140,000); in the data active = activation above about 5%, passing the limit was not always enough;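 also: 0% = vehicle buffer wells and 100% = reference agonist at full effect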
S1P2 antag – S1P2 (human) receptor antagonism; actives 0.21% (n = 97,000); inhibition, % at 5 µM; AID 736; cell-based S1P2 antagonist assay, inhibition at 5 uM; O95136; in the data active = inhibition above about 45%;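 also: CRE beta-lactamase reporter cells expressing human S1P2 stimulated with S1P; 0% = agonist at EC80 alone and 100% = agonist plus reference antagonist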
Target sequence (O95136 whole entry, looked up): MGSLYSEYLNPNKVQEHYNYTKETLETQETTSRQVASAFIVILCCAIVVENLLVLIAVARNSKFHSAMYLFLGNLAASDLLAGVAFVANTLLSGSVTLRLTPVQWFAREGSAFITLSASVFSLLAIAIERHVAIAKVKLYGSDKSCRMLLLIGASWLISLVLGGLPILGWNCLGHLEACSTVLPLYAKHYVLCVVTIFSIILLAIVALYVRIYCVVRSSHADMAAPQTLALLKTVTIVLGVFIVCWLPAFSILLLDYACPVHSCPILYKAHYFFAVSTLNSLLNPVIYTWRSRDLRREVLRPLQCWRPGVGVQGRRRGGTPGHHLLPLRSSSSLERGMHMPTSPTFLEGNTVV
S1P2 ag – agonists of human S1P2 receptor; O95136; AID 729; S1P2-expressing cell line, agonist reporter read-out; activation, % at 4.5 µM; actives 0.46% (n = 97,000); in the data active = activation above about 16%;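 also: 0% = vehicle low control and 100% = maximal reference agonist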
PostGolgi yeast – growth inhibition of a yeast mutant, post-Golgi transport screen; inhibition, % at 10 µM; actives 0.9% (n = 98,000); post-Golgi transport phenotypic cell assay;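 also: yeast cells grown in 1536-well plates; yeast grown about 18 h at 30C before absorbance read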
GALR2 blocker – blocks the human galanin receptor 2. O43603. GALR2-expressing cells, antagonist mode. inhibition, % at 4 µM. actives 0.39% (n = 140,000). AID 828; in the data active = inhibition above about 27%;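 also: cells stimulated with galanin 1-16 at roughly its EC80; 0% = agonist challenge control and 100% = basal control without agonist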
PostGolgi ctrl – inhibits growth of the yeast control strain; efflux-deficient yeast background strain, growth absorbance A615, 16 h; inhibition, % at 10 µM; actives 5% (n = 98,000); AID 738
Numbers without * were called inactive; · = no result shown. Only a selection was taken, and hits are over-represented in it overall. Rule as the data show it, unless noted: active = inhibition above about 30%; inactive = the rest.

SMILES	GALR2 agonist	S1P2 antag	S1P2 ag	PostGolgi yeast	GALR2 blocker	PostGolgi ctrl
Cc1ccc(NS(=O)(=O)c2ccc(OCC(=O)N3CCOCC3)cc2)cc1	-2	-14	-4	2	2	33*
O=C(Nc1ccc2nsnc2c1)c1cccs1	2	-5	-7	-3	5	40*
CC(SC1CCCC1)C(=O)NC(C)(C#N)C(C)C (configuration not stated)	-2	14	-1	19	1	31*
CCSc1c(C(=O)NC)ccc2c1C(=O)c1ccccc1C2=O	0	-2	-2	-1	-6	10
COCCCNC(=O)c1cc2c(=O)n(C)c3ccccc3c2n1C	-1	1	-1	22	-3	39*
COc1ccc(N(CC(O)Cn2cnc3ccccc32)S(=O)(=O)c2ccc(C)cc2)cc1 (configuration not stated)	0	·	·	·	10	·
COc1cc2c(cc1OC)CN(CC(=O)Nc1ccccc1C#N)CC2	-2	4	1	7	5	5
CCOC(=O)c1ccccc1NS(=O)(=O)c1ccccc1	-3	6	-2	-3	1	37*
COc1cc(NS(=O)(=O)c2ccc(C)c(C)c2)c(OC)cc1Cl	0	-15	1	-7	-2	47*
CC1(C)C2CC=C(/C=N/NC(=O)c3ccccc3Br)C1C2 (configuration not stated)	0	·	·	·	4	·
CCCCCc1cc(O)c2c(C)cc(=O)oc2c1	0	11	-5	9	13	61*
CCOc1ccc(C(=O)NC(=S)NC2CCCC2)cc1[N+](=O)[O-]	0	·	·	·	3	·
COc1ccc(-n2ccnc2SCC(=O)Nc2ccccc2)cc1	-2	8	-3	6	4	37*
CC(=O)N1N=C(C)CC1c1ccc(O)cc1 (configuration not stated)	0	·	·	·	3	·
c1ccc(-c2oc3ncnc(NCCCn4ccnc4)c3c2-c2ccccc2)cc1	2	5	3	3	-30	66*
CCN(CC)CCn1c2ccccc2c2cnc(N)c(C#N)c21	2	4	-10	2	-8	52*
CCC(CC)NC(=O)c1cccc(NC(=O)C(C)C)c1	-1	·	·	·	2	·
Cc1ccc(Sc2c(C=O)c3ccccc3n2C)cc1	-1	15	-7	7	3	45*
COc1cc(C(=O)Nc2cccc3cccnc23)cc(OC)c1OC	-4	-11	8	32*	1	5
CC1=NN(C(N)=S)C(=O)C1N=Nc1c(C)cc(C)cc1C (configuration not stated)	-4	2	-7	11	-5	32*
Cc1cccc(NC(=S)NNC(=O)CC(C)O)c1C (configuration not stated)	-3	7	-6	-3	10	48*
Cn1c(C(=O)N2CCc3ccccc3C2)cc2oc3ccccc3c21	-1	·	·	-2	5	56*
C/C(=N\NC(=O)c1cccc(Cl)c1)C1C(=O)c2ccccc2C1=O	-2	·	·	·	7	·
Cn1c(=O)n(C/C=C/c2ccccc2)c(=O)c2c1nc1n2CCCN1Cc1ccccc1	1	5	-4	-1	-6	32*
CC1=C(C(=O)OC(C)C)C(c2cncc(-c3ccc(F)cc3)c2)C(C#N)=C(N)O1 (configuration not stated)	0	·	·	·	-5	·
SMILES	GALR2 agonist	S1P2 antag	S1P2 ag	PostGolgi yeast	GALR2 blocker	PostGolgi ctrl
CC(=O)N(CCC(Cc1ccccc1)c1ccc2c(c1)OCO2)Cc1ccc(Cl)cc1 (configuration not stated)	-2	18	-8	-3	-2	36*
Cc1nc(N)sc1-c1csc(Nc2ccc(Cl)cn2)n1	0	0	-7	-4	-5	42*
CC(=O)NCCC(=O)Nc1ccc(F)cc1C	-2	-10	0	-2	1	31*
c1coc(CNc2c3c(nc4ncnn24)CCCC3)c1	-3	·	·	7	14	-3
CCOc1ccc2nc(NC(=O)C(NS(=O)(=O)c3cccs3)C(C)C)sc2c1 (configuration not stated)	-1	-9	-4	-7	-1	6
O=C(CCC(=O)N1CCc2ccccc21)N1CCc2ccccc21	-1	-15	-4	·	4	·
COCCCNC(=O)C1C2C=CC3(CN(Cc4ccc(C)cc4)C(=O)C13)O2 (configuration not stated)	-2	13	-4	-7	-7	33*
c1ccc(-c2ccc(OCCOCCn3cncn3)cc2)cc1	-1	1	0	-3	-6	44*
c1ccc(-n2ncc3c(N4CCN(CCOc5cccc6ccccc56)CC4)ncnc32)cc1	-2	-10	-1	1	-5	32*
Fc1ccc(C2CC(c3ccco3)=NN2c2ccccc2)cc1 (configuration not stated)	6	-2	5	5	-6	11
O=S(=O)(c1ccc(Br)s1)N1CCN(c2ncccn2)CC1	-1	-11	-2	-1	-2	8
CCOC(=O)c1cc[n+](CC(=O)c2ccc(F)cc2)cc1	1	·	·	·	-2	·
CCCn1c(C)cc(C(=O)COC(=O)c2cc(S(=O)(=O)NCC(C)C)c(Cl)cc2Cl)c1C	-1	-6	29*	-4	-11	18
CCCCn1c(=NC(=O)c2cccnc2)c(C(=O)OCC)cc2c(=O)n3ccccc3nc21	4	-12	9	-2	-6	30
Oc1ccc(/C=N/Nc2cc(N3CCCC3)nc(N3CCCC3)n2)cc1	-1	-10	-9	17	-1	31*
COc1ccccc1CNC(=O)c1ccccc1OC	-3	-27	-2	-2	-8	16
Cc1ccc(C(=O)O/N=C2\CCCc3ccccc32)cc1	-1	16	-7	-2	6	38*
NC(=O)c1cccc2c3c([nH]c12)CCCC3	0	-2	-3	7	-9	11
Cc1ccc(-n2c(=O)c3sccc3n(Cc3cc(=O)n4cc(Cl)ccc4n3)c2=O)cc1F	0	·	·	·	11	·
CCCC12CN3CCN(CC(C3)/C1=N\NC(=O)c1ccc(C(C)(C)C)cc1)C2	-2	·	·	·	3	·
CS(=O)(=O)c1nc(-c2cccs2)cc(C(F)(F)F)n1	2	29	-1	8	38*	55*
S=c1[nH]nc(-c2ccco2)n1/N=C/c1ccc(Cl)cc1Cl	1	-2	0	-6	3	39*
COc1cc(/C=N/N(C)c2ccccc2)cc(Cl)c1O	-3	-2	-6	2	16	48*
CCn1c(=O)c(-c2ccccc2)c(O)c2ccccc21	0	-4	-3	-7	0	16
Cc1ccc(NS(=O)(=O)c2cc(C(=O)N3CCN(C)CC3)ccc2C)cc1	-1	-13	-2	-6	0	-4
Cc1ccc(Cc2cnc(NC(=O)c3ccco3)s2)cc1	-2	-1	-2	-7	-4	20
CCN(CC)S(=O)(=O)c1cccc(NC(=O)COC(=O)CCC(=O)c2ccc(F)cc2)c1	-1	·	·	·	-2	·
